Sfp inh – inhibitors of Bacillus subtilis Sfp phosphopantetheinyl transferase. Q9F4F7. Biochemical Sfp PPTase activity, qHTS. Potency, µM, hits mostly inhibitors. 310,000 compounds, 3.5% hits. AID 1490;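 note: the enzyme is Sfp with the accession as filed and its product quenches rhodamine fluorescence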
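Fluorescence-quenching assay with 15 nM Sfp, 5 uM rhodamine-CoA and 12.5 uM BHQ-2-labelled ybbR peptide in pH 7.6 Hepes/MgCl2 buffer. Enzyme was pre-incubated with compound for 15 min at room temperature. Rate was taken from the 30-min fluorescence change (525/598 nm).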
Tau fibril FP – inhibitors of human tau fibril formation | P10636 | K18 P301L tau heparin fibrillization, Alexa594 FP, 6 h | Potency, µM (series often up to 57.7 µM), hits mostly inhibitors | 280,000 compounds, 0.39% hits; note: nearly all actives have a fitted effect of over 55% in size
Target sequence (P10636 561-689 P618L limits assumed): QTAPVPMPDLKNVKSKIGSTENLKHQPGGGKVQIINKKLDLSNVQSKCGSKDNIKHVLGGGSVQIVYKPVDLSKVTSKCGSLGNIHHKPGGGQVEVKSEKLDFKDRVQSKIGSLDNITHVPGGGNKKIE
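Read-out: fluorescence polarization of Alexa 594-labeled tau (0.24 uM), 555 nm excitation, 632 nm emission. Mixtures held 15 uM unlabeled K18 P301L, compound and 20 uM heparin, pH 7 acetate buffer, incubated 6 hr at 37 C.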
Tau fibril ThT – tau fibrillization inhibition (ThT binding); recombinant tau K18 P301L, heparin-induced fibrillization, ThT fluorescence; Potency, µM (top dose mostly 57.4 µM), hits mostly inhibitors; 270,000 compounds, 2.1% hits; note: nearly all actives have a fitted effect of over 55% in size
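In this qHTS, human K18 P301L tau is incubated with compound and heparin for 6 hr at 37 C, and Thioflavin T fluorescence then reports fibril load.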
Coupling enz – counter-screen for Giardia aldolase inhibitors: coupling enzyme system. 290,000 compounds, 0.67% hits. activity change, negative = inhibition, % at 58.2 µM, hits read low. coupling enzyme system counterscreen, AmpLite Red fluorescence; in the data active = activity change below about -30%
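Fluorescence at 525 nm excitation and 598 nm emission measured inhibition of the coupled detection system without aldolase. Compounds (at 57.5 uM final) were preincubated 10 min at room temperature with coupling enzyme reagent before a 20 min substrate/AmpLite Red step.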
G9a inh – inhibitors of human histone lysine methyltransferase G9a; 350,000 compounds, 8.8% hits; Potency, µM (titrated, usually from 102 µM), usual class: inhibitors; G9a H3K9 monomethylation, AlphaScreen, 2 h; note: nearly all actives have a fitted effect of over 75% in size
Target sequence (Q96KQ7 913-1193 limits assumed): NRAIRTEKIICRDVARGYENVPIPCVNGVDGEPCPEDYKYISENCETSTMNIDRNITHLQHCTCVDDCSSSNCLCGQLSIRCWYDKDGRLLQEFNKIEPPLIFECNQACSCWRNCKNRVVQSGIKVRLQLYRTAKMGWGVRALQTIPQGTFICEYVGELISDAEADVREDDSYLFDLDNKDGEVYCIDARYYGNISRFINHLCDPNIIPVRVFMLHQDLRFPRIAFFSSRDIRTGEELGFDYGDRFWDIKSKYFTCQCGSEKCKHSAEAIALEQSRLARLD
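Quantitative HTS format: methyltransferase activity on a biotin-tagged H3K9 peptide is measured by AlphaScreen, using a rabbit anti-monomethyl-H3K9 antibody with streptavidin donor and anti-IgG acceptor beads. Final levels are 20 nM enzyme, 500 nM peptide, 20 uM SAM; 2 h RT.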
Tau fluor counter – counter-screen for tau fibril formation inhibitors; tau K18 P301L Alexa594 fluorescence, heparin fibrillization; Potency, µM (top dose mostly 57.7 µM); 280,000 compounds, 0.93% hits; note: nearly all actives have a fitted effect of over 55% in size
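Human tau K18 P301L (15 uM unlabeled, 0.24 uM Alexa 594-labeled) in 100 mM sodium acetate pH 7 with 20 uM heparin, 6 hr at 37 C. ThT 30 uM added, 1 hr ambient; Alexa 594 FP and total fluorescence read at 555/632 nm.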
A number is an active result; n = inactive; u = inconclusive; x = no result shown; [ ] = another dose, or the depositor's remark. Only some compounds are listed: those with a hit (about 11% of all), similar ones and a draw of the others. Unless noted, calls come from the whole dose curve; as a rule, active = well fitted curve in the direction sought with a large enough effect; inconclusive = small, poorly fitted or top-dose-only effect, or another doubt; inactive = no such curve, though single readings can be large; an effect the other way counts as inactive or inconclusive.

SMILES	Sfp inh	Tau fibril FP	Tau fibril ThT	Coupling enz	G9a inh	Tau fluor counter
CSc1nc2c(c(=O)[nH]1)CCCC2	n	n	n	n	n[12.7 µM]	n
CN1C(=O)/C(=C/C=C2\SCCN2C)N(C)C1=S	n	n	28.2µM	n	39.8µM	n
Cc1cccc(C(=O)N2CCc3cc(CNS(=O)(=O)c4ccc(F)c(Cl)c4)ccc32)c1	x	n	n	x	n	n
COC(=O)c1cc(S(=O)(=O)N2CCOCC2)ccc1Sc1ccccc1N	n	n	n	n	20µM	n
COc1ccc(/C(O)=C2\C(=O)C(=O)N(c3cc(C)on3)C2c2cccc(OC)c2OC)cc1C (centres undefined)	n	n	n	n	50µM	n
Cc1ccc(C(=O)NN2C(=O)CSC2=S)cc1	n	n	u	n	n	n
CCOC(=O)N1CCN(c2c(NCc3cccs3)c(=O)c2=O)CC1	n	n	n	n	n	n
CN(Cc1ccccc1)C(=O)C1CCCN(Cc2cccc(Cl)c2)C1 (centres undefined)	n	n	n	n	13µM	n
CNC(=O)C[C@@H](N)C(=O)N[C@@H](C(=O)N[C@@H]1C(=O)N2[C@@H]1SC(C)(C)[C@@H]2C(=O)O)c1ccc(O)cc1	u	x	x	x	n[12.7 µM]	x
Cc1ccc(Cn2c(C)c(CNCC(C)c3ccccc3)c(C(=O)O)c2C)cc1 (centres undefined)	x	n	n	x	n	n
CN(C)CCNC(=O)c1ccc(-n2c(-c3ccccc3)cc3c2CCCCC3)cc1	x	22.4µM	n	x	n	u
Cc1ccccc1NNC(N)=S	50.1µM	n	u	n	11.2µM	n
Cc1cc(/C=N/NC(=O)C(O)(c2ccccc2)c2ccccc2)c(C)n1-c1cccc(C(=O)O)c1	39.8µM	n	u	n	39.8µM	n
Cc1cccc(C)c1NC(=S)N(CCCN1CCCCC1)Cc1ccco1	n	n	n	n	n	n
O=C(N/N=C1/C[C@@H](O)[C@@H](O)[C@@H]2[C@@H]3C(=O)N(C[C@@H]4CCCO4)C(=O)[C@H]3CC[C@H]12)OCc1ccccc1	n	u	n[11.5 µM]	n	x	n[11.6 µM]
O=C(NCc1ccco1)c1cccc(Nc2nc3ccc(Br)cc3[nH]2)c1	n	u	28µM	n	u	10µM[quencher]
COC(=O)c1c(C)[nH]c(O)c1C=Nc1ccc(Oc2ccccc2)cc1	n	n	u	n	n	n
Cc1cc(NC(=O)c2ccc(NC(=O)CCS(=O)(=O)c3cccs3)cc2)ccc1Br	x	u	u	x	n	u
Cc1ccnc(NC(=O)CCS(=O)(=O)c2ccccc2)c1	n	x	x	n	79µM	x
Cc1ccc(C(=S)N2CCN(Cc3ccccc3)CC2)cc1	11µM	n	n	n	u	n
COc1ccc2c(c1)OC/C(=C/c1ccc(O)c(O)c1)C2=O	n	n	u	n	n[2.33 µM]	n
O=C(O)/C(=C/c1ccco1)NC(=O)c1ccccc1	n	n	u	n	45µM	n
COC(=O)c1sc2nc(-c3ccco3)ccc2c1N	8.9µM	n	7.1µM	n	u	u
Cc1cn2c(=O)cc(COc3cccc(NC(=O)c4ccc(C(C)(C)C)cc4)c3)nc2s1	x	n	n	x	0.79µM	n
Nc1nc(=S)c2[nH]cnc2[nH]1	n	n	n	n	2.24µM	n
SMILES	Sfp inh	Tau fibril FP	Tau fibril ThT	Coupling enz	G9a inh	Tau fluor counter
CC1=C(c2ccc(C)c(C)c2)S(=O)(=O)N=C1N1CCC(C(=O)NC(C)Cc2ccco2)CC1 (centres undefined)	x	n	u	x	n	n
Nc1ncnc2c1ncn2[C@H]1O[C@@H](CSCC[C@@H](N)C(=O)O)[C@H](O)[C@@H]1O	n	n	u	x	n	n
CCN(CC(=O)Nc1ccc(NC(C)=O)cc1)C(=O)COc1ccccc1-c1ccccc1	x	x	x	x	n[2.33 µM]	x
CCOC(=O)c1ccc(S(=O)(=O)NNC(=O)c2cccc(N(C)C)c2)cc1	n	n	n	n	11µM	n
N#C/C(=C\c1ccc(O)c(O)c1)C(=O)OCCc1cccs1	n	n	14µM	n	x	18µM[quencher]
CC(C)=NNc1nc(-c2ccc(N3C(=O)CCC3=O)cc2)cs1	20µM	u	17.8µM	n	u	u
Cc1nn(C(C)C(=O)O)c(C)c1[N+](=O)[O-] (centres undefined)	n	n	n	n	n[0.501 µM]	n
CN(C(=O)COC(=O)c1nn(C)c(=O)c2ccccc12)c1c(N)n(Cc2ccccc2)c(=O)[nH]c1=O	x	x	x	x	n[12.7 µM]	x
FC(F)(F)c1cc(CN2CCCC3(CCNCC3)C2)cc(C(F)(F)F)c1	n	x	x	n	n[12.7 µM]	x
C=CCNC(=O)/C(=C/c1ccco1)NC(=O)c1ccc(Br)o1	10µM	n	u	n	u	n
Cc1cc(OCc2nc3ccccc3s2)ccc1N	20µM	n	14.1µM	n	10µM	u
COc1ccc(C(=O)NCCNc2ccccc2[N+](=O)[O-])cc1	n	n	8.9µM	n	n	n
COc1ccc(C(=O)NCCOc2ccccc2)cc1S(=O)(=O)N1CCOCC1	x	x	x	x	n[12.7 µM]	x
Fc1ccccc1CNCCC(Cc1ccccc1)c1ccc2c(c1)OCO2 (centres undefined)	n	n	n	n	u	n
C/C(=N\Nc1nnc(C)c(=O)[nH]1)C(=O)O	n	u	n	-51.3	n[2.33 µM]	n
Cc1cccc(N2CCN(C(=O)Cn3sc4nc(C)cc(C)c4c3=O)CC2C)c1 (centres undefined)	3.5µM	u	13µM	n	1.3µM	n
O=C(/C=C/c1ccccc1)N1CCC(c2ccccc2)C1 (centres undefined)	n	n	u	n	n	n
Cc1ccc(N=Cc2cc(Cc3ccccc3Cl)cc([N+](=O)[O-])c2O)c(O)c1	50µM	u	7.9µM	n	32µM	u
CCOc1ccc(OCCC(=O)NNC(=O)c2ccncc2)cc1	x	x	x	x	n	x
Cc1ccccc1-n1c(=O)cc(N2CCN(Cc3ccccc3)CC2)[nH]c1=O	u	n	n	n	56µM	n
COc1cccc2oc(-c3ccco3)cc(=O)c12	n	n	n	n	5.62µM	n
NS(=O)(=O)c1cccc(NC(=O)COC(=O)c2cc(-c3ccc(Cl)cc3)nc3ccccc23)c1	n	n	n	n	35µM	n
CCOC(=O)c1[nH]c(C)c(CCC(=O)N2CCN(c3ccc(OC)cc3)CC2)c1C	x	n	n	x	n	n

Compound activity from PubChem.
